Results reported in the supplement of paper PMC10849652.
For part of these data: Of roughly 7,900 targets only a part is listed; those with a hit were picked by preference. For part of these data: About 0.6% of all pairs of compound and target were hits. For part of these data: The full data set covers some 8,800 targets. This sample favours those with a hit. For part of these data: About 0.5% of all pairs of compound and target were hits.

What was measured:
[1] = compound: C1=CC=C(C=C1)[C@H](COC2=CC3=C(C=C2)NC(=O)N3)NC(=O)C4=CC=CN(C4=O)CC5=CC(=C(C=C5)F)F; test: log2 fold change, soluble protein after heating vs DMSO (PISA); higher = thermal stabilisation; K562 cells, 10 uM, 30 min; active = over 0.2 and 3.5 SD of the protein, either way, in both replicates (recomputed)
How it was run: (§1)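 Soluble protein was defined as the supernatant after 21,000xg for 90 min. It came from K562 cells at 2×10^6 cells/mL given 10 μM compound for 30 min, heated in aliquots for 3 min across 48°C-58°C, pooled, and extracted in PBS with 0.5% NP-40 at 4°C, and was quantified by TMTpro 16plex LC-MS/MS with equalised channel sums. Thermal stability against control samples, from duplicates, is reported as log2 fold change.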

[2] = compound: CC1=C(SC2=C1C(=N[C@H](C3=NN=C(N32)C)CC(=O)N)C4=CC=C(C=C4)Cl)C; test: as above
How it was run: as §1

[3] = compound: CC1=C2C(=CC=C1)N=C(N(C2=O)C3=CC=CC=C3C)CN4C=NC5=C(N=CN=C54)N; test: as above
How it was run: as §1

[4] = compound: Cc1sc2c(c1C)C(c1ccc(Cl)cc1)=N[C@@H](CC(=O)OC(C)(C)C)c1nnc(C)n1-2; test: as above
How it was run: as §1

[5] = compound: c1ccc([C@@H]2C[C@H]2NC2CCNCC2)cc1; test: as above
How it was run: as §1

[6] = compound: C1=CC=C(C=C1)[C@H](COC2=CC3=C(C=C2)NC(=O)N3)NC(=O)C4=CC=CN(C4=O)CC5=CC(=C(C=C5)F)F; test: log2 fold change, soluble protein after heating vs DMSO (PISA); higher = thermal stabilisation; K562 lysate, 10 uM; active = over 0.2 and 3.5 SD of the protein, either way, in both replicates (recomputed)
How it was run: (§2)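 Thermal stability, expressed as log-two fold change relative to solvent controls, is given from duplicates. Crude K562 extract in PBS pH 7.4 with 1 mM MgCl2, at 1 mg/mL protein, was treated with 10 μM compound for 30 min and heated in aliquots for 3 min across 48°C-58°C. After pooling, adjustment to 0.5% NP-40 at 4°C and centrifugation at 21,000xg for 90 min, supernatant protein was measured by TMTpro 16plex LC-MS/MS with channel sums equalised.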

[7] = compound: CC1=C(SC2=C1C(=N[C@H](C3=NN=C(N32)C)CC(=O)N)C4=CC=C(C=C4)Cl)C; test: as above
How it was run: as §2

[8] = compound: Cc1sc2c(c1C)C(c1ccc(Cl)cc1)=N[C@@H](CC(=O)OC(C)(C)C)c1nnc(C)n1-2; test: as above
How it was run: as §2

[9] = compound: c1ccc([C@@H]2C[C@H]2NC2CCNCC2)cc1; test: as above
How it was run: as §2

[10] = compound: CC1=C2C(=CC=C1)N=C(N(C2=O)C3=CC=CC=C3C)CN4C=NC5=C(N=CN=C54)N; test: as above
How it was run: as §2

Measured: log2 fold change

ZFPL1 (UniProt O95159)
Chain of UniProt O95159 (O95159 whole entry, looked up): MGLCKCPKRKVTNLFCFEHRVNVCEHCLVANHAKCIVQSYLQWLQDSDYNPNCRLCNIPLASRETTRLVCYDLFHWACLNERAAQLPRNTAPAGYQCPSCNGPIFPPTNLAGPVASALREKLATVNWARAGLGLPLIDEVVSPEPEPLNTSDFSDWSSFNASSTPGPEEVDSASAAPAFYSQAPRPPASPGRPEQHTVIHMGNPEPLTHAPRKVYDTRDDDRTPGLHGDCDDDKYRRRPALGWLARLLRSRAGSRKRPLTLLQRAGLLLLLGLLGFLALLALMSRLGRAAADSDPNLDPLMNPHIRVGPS
inactive: [1] 0.09 | [2] 0.084 | [3] 0.063 | [4] -0.042 | [5] -0.032

ZWILCH (UniProt Q9H900)
Chain of UniProt Q9H900 (Q9H900 whole entry, looked up): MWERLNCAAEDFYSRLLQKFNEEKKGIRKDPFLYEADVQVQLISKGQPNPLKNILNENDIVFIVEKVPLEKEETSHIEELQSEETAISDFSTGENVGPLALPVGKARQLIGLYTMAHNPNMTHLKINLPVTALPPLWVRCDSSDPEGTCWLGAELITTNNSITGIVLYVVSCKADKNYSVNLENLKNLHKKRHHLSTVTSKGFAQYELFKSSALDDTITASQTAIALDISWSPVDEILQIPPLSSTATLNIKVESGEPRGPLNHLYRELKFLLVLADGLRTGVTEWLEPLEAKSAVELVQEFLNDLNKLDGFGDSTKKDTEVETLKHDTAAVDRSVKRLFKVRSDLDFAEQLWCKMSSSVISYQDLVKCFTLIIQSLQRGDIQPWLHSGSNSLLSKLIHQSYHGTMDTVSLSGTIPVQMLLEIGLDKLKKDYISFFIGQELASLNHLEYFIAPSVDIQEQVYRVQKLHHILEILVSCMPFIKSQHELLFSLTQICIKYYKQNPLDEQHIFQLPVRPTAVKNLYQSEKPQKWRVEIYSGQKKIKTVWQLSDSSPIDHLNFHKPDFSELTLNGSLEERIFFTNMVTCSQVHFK
inactive: [1] -0.077 | [2] 0.036 | [3] 0.063 | [4] 0.037 | [5] 0.002

AIF1L (UniProt Q9BQI0)
Chain of UniProt Q9BQI0 (Q9BQI0 whole entry, looked up): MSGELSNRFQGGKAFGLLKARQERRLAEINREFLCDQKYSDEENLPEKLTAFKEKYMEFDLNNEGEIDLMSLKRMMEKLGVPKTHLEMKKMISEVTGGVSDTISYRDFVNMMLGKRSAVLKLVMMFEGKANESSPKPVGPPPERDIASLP
inactive: [6] 0.072 | [7] -0.031 | [8] 0.049 | [9] -0.022

ACLY (UniProt P53396)
Chain of UniProt P53396 (P53396 whole entry, looked up): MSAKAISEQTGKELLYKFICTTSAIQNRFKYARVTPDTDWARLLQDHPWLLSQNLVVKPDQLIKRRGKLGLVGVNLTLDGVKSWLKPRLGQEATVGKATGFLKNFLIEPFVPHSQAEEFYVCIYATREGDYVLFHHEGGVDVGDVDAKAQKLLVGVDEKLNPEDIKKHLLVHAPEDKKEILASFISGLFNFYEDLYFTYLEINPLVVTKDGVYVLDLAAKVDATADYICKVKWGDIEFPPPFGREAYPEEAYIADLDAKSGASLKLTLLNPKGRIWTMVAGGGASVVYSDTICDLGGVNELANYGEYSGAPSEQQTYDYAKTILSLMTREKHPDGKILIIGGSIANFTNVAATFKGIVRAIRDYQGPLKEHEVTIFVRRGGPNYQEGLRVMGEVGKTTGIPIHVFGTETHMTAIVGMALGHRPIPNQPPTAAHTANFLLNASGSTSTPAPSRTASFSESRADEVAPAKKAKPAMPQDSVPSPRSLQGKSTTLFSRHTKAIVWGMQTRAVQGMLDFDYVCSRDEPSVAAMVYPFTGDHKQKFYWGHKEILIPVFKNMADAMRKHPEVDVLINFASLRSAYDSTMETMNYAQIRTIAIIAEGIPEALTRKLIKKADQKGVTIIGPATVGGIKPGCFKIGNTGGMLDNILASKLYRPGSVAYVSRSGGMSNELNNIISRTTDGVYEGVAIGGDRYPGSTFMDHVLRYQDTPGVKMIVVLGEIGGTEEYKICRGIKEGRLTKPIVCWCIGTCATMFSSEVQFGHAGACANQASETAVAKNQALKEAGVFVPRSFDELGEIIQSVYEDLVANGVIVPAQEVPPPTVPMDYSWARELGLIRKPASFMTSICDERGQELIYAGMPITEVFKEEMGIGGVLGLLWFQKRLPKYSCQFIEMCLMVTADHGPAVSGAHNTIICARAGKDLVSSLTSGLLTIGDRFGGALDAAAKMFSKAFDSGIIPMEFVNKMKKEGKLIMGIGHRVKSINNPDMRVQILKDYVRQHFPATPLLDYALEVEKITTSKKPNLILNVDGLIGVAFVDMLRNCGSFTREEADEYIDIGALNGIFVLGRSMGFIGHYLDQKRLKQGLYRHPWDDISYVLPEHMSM
inactive: [6] 0.011 | [7] 0.03 | [10] 0.004 | [8] 0.03 | [9] 0.023

ZDHHC8 isoform 3 (UniProt Q9ULC8)
inactive: [1] 0.105 | [4] 0

YPEL5 (UniProt P62699)
Chain of UniProt P62699 (P62699 whole entry, looked up): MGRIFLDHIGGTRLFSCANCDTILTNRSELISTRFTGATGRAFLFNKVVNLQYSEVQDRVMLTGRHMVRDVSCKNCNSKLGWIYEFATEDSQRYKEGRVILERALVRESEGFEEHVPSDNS
inactive: [1] -0.066 | [2] 0.044 | [3] 0.016 | [5] -0.081

ZFP91 (UniProt Q96JP5)
Chain of UniProt Q96JP5 (Q96JP5 whole entry, looked up): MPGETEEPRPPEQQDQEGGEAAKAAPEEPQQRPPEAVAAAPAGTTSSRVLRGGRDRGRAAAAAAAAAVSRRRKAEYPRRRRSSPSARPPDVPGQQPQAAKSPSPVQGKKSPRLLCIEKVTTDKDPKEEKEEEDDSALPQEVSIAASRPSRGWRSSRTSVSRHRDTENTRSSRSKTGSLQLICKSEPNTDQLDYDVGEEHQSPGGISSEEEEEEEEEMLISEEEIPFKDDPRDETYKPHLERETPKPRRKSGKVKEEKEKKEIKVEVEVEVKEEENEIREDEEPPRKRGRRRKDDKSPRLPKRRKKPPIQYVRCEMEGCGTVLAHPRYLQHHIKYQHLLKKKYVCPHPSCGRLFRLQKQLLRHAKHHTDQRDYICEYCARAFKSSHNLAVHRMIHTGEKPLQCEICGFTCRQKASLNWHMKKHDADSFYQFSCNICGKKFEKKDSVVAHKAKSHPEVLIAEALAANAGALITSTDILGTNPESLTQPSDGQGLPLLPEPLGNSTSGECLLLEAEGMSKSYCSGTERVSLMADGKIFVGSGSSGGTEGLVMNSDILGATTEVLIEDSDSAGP
inactive: [1] -0.038 | [2] -0.221 | [3] -0.052 | [4] 0.096 | [5] 0.03

YY1 (UniProt P25490)
Chain of UniProt P25490 (P25490 whole entry, looked up): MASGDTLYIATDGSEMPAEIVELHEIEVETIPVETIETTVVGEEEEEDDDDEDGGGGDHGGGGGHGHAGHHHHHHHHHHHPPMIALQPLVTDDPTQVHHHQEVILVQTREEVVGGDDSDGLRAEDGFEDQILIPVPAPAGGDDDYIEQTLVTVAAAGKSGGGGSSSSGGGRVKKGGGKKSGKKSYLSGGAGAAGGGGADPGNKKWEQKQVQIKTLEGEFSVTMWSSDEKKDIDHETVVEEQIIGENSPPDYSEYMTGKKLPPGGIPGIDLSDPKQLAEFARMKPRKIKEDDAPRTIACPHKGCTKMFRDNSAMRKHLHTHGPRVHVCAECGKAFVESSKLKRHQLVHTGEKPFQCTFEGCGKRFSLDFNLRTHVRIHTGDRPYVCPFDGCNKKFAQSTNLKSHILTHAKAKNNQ
inactive: [1] 0.013 | [2] -0.006 | [3] -0.033 | [4] -0.015 | [5] 0.084

YOD1 (UniProt Q5VVQ6)
Chain of UniProt Q5VVQ6 (Q5VVQ6 whole entry, looked up): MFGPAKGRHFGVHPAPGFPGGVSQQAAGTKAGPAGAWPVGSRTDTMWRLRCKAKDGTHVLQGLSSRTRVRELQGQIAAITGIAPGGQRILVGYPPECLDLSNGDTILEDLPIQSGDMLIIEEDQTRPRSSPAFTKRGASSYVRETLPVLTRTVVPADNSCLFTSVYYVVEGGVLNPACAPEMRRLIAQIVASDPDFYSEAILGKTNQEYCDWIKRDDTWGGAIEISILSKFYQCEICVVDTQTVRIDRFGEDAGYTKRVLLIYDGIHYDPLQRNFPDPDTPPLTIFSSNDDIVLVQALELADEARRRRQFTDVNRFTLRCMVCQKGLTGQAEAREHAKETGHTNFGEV
inactive: [1] -0.071 | [2] 0.035 | [3] 0.063 | [4] -0.005 | [5] 0.046

ZC3H18 (UniProt Q86VM9)
Chain of UniProt Q86VM9 (Q86VM9 whole entry, looked up): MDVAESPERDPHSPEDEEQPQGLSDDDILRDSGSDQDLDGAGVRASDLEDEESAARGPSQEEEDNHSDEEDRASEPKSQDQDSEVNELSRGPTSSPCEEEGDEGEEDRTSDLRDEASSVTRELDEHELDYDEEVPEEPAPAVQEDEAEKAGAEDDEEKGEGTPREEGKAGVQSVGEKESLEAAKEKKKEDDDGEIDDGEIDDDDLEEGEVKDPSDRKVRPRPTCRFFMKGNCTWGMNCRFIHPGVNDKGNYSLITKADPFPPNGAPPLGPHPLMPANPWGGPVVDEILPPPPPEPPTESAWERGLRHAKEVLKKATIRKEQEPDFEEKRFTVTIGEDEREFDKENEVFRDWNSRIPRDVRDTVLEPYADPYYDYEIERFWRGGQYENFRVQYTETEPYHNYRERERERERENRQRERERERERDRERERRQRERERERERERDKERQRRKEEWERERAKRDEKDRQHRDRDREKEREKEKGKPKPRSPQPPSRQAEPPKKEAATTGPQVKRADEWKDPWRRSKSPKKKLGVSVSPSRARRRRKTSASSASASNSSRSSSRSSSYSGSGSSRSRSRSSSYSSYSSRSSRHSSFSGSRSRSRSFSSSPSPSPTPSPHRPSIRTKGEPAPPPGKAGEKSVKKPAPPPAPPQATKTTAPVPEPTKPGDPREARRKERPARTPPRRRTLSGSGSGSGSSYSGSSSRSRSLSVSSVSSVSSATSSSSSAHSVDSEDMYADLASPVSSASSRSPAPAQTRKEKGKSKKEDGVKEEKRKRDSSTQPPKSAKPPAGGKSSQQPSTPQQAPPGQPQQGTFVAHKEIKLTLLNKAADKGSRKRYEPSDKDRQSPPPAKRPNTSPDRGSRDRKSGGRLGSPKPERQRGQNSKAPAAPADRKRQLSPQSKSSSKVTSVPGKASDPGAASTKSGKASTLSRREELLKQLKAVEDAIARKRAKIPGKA
inactive: [1] 0.032 | [2] -0.031 | [3] 0.035 | [4] 0.021 | [5] 0.047
